The antibiotic and cytotoxicity screens of Wong et al. (2023)
About 1,500 (3.8%) of roughly 39,000 compounds were called active. This is one part of a sample in which actives are shown more often than they occur.

System: HSkMC (human skeletal muscle cells)
Assay: cytotoxicity call (relative viability < 0.9)
Settings: 10 µM

Structure (SMILES) | cytotoxicity call
CCOC(=O)c1c(CN2CCN(c3ccccc3)CC2)n(C2CCCCC2)c2cc(Br)c(O)cc12 | active
COc1ccc(S(=O)(=O)Nc2ccc3c(c2)C(=O)N([C@H](C)CO)C[C@@H](C)[C@H](CN(C)Cc2ccc(Oc4ccccc4)cc2)O3)cc1 | inactive
COc1cccc(C#Cc2cnc3c(c2)C(=O)N([C@H](C)CO)C[C@@H](C)[C@H](CN(C)C(=O)C2CCOCC2)O3)c1 | inactive
C[C@@H]1CN([C@@H](C)CO)C(=O)c2cc(NC(=O)Nc3ccccc3)ccc2O[C@@H](C)CCCCO[C@H]1CN(C)S(=O)(=O)c1ccccc1F | inactive
CC(=O)N(C)C[C@@H]1Oc2ncc(C#CC(C)(C)O)cc2C(=O)N([C@@H](C)CO)C[C@H]1C | inactive
CC(C)NC(=O)Nc1ccc2c(c1)C(=O)N(C)[C@H]1CC[C@H](CC(=O)NCc3ccc(F)cc3)O[C@H]1CO2 | inactive
FC(F)(F)c1ccccc1/N=C1\CCCc2ccccc21 | inactive
NS(=O)(=O)c1ccc(N2CCCC2=O)cc1 | inactive
COCC(=O)N1C[C@@H](C(=O)N2CCCO2)C[C@@H]2OCC[C@@H]21 | inactive
C[C@H](CO)N1C[C@H](C)[C@@H](CN(C)Cc2ccc(Cl)c(Cl)c2)Oc2ccc(NS(=O)(=O)c3ccc(Cl)cc3)cc2C1=O | active
O=c1c(O)cc(C2Oc3cc(O)cc(O)c3CC2O)cc2c(C3Oc4cc(O)cc(O)c4CC3O)cc(O)c(O)c12 (stereo not given) | inactive
C[C@H]1CN([C@@H](C)CO)C(=O)c2cc(NC(=O)Nc3ccc4c(c3)OCO4)ccc2O[C@H]1CN(C)S(=O)(=O)c1cn(C)cn1 | inactive
C[C@@H]1CN([C@@H](C)CO)C(=O)c2cc(NS(=O)(=O)c3ccc(F)cc3)ccc2O[C@H]1CN(C)Cc1ccc(Oc2ccccc2)cc1 | inactive
C[C@@H]1CN([C@@H](C)CO)C(=O)c2cc(NS(=O)(=O)c3ccc(F)cc3)ccc2O[C@@H]1CN(C)Cc1ccc(Oc2ccccc2)cc1 | active
CCN1C(=O)CN(CC(=O)O)C1=O | inactive
COc1cc(N2CCC(O)CC2)ccc1Nc1cc(Nc2ccccc2S(=O)(=O)C(C)C)c2cc[nH]c2n1 | inactive
CS(=O)(=O)N1CC[C@]2(COCc3cnc(N4CCOCC4)nc32)C1 | inactive
Nc1ncnc2c1ncn2[C@@H]1O[C@H](CO)[C@@H](O)[C@@H]1O | inactive
C[C@H](CO)N1C[C@H](C)[C@@H](CN(C)CC2CC2)OCCCC[C@H](C)Oc2ccc(NC(=O)Nc3cccc4ccccc34)cc2C1=O | inactive
COc1ccccc1NC(=O)N(C)C[C@H]1OCc2ccccc2-c2c(n(C)c3ccccc23)C(=O)N([C@H](C)CO)C[C@H]1C | inactive

Structure (SMILES) | cytotoxicity call
COc1ccc(S(=O)(=O)Nc2ccc3c(c2)CC(=O)N([C@@H](C)CO)C[C@@H](C)[C@H](CN(C)Cc2ccc(-c4ccccc4)cc2)O3)cc1 | inactive
C[C@H]1CN([C@@H](C)CO)C(=O)Cc2cc(NC(=O)Nc3ccc(C(F)(F)F)cc3)ccc2O[C@@H]1CN(C)Cc1ccc(C(F)(F)F)cc1 | active
Cc1ccc(S(=O)(=O)Nc2ccc3c(c2)CC(=O)N([C@@H](C)CO)C[C@H](C)[C@H](CN(C)Cc2ccc(-c4ccccc4)cc2)O3)cc1 | active
C[C@@H]1CCCCO[C@@H](CN(C)C(=O)Nc2ccc(C(F)(F)F)cc2)[C@@H](C)CN([C@H](C)CO)C(=O)c2cc(NC(=O)Cc3ccccc3)ccc2O1 | inactive
C[C@@H]1CCCCO[C@@H](CN(C)Cc2ccc(C(F)(F)F)cc2)[C@H](C)CN([C@H](C)CO)C(=O)c2cc(NS(=O)(=O)c3ccc(F)cc3)ccc2O1 | inactive
CC[C@H]1OC[C@@H]2CN(C(=O)CN(C)C)CC[C@H]21 | inactive
C[C@@H]1CCCCO[C@@H](CN(C)Cc2ccc(Cl)c(Cl)c2)[C@@H](C)CN([C@@H](C)CO)C(=O)c2cc(NC(=O)c3ccccc3)ccc2O1 | inactive
C[C@H](CO)N1C[C@H](C)[C@H](CN(C)Cc2ccc(C(F)(F)F)cc2)Oc2ccc(NC(=O)Nc3ccc4c(c3)OCO4)cc2CC1=O | inactive
O=C(C[C@H]1CC[C@@H](NS(=O)(=O)c2ccc(F)cc2)[C@H](CO)O1)N1CCC(Cc2ccccc2)CC1 | inactive
C[C@@H]1CCCCO[C@H](CN(C)Cc2ccc(C(F)(F)F)cc2)[C@H](C)CN([C@H](C)CO)C(=O)c2cc(NS(=O)(=O)c3cccs3)ccc2O1 | inactive
Cc1ccc(S(=O)(=O)Nc2ccc3c(c2)CC(=O)N([C@@H](C)CO)C[C@H](C)[C@H](CN(C)Cc2ccc(C(F)(F)F)cc2)O3)cc1 | active
C[C@@H]1CN([C@H](C)CO)C(=O)c2cccc(NC(=O)Nc3ccc(C(F)(F)F)cc3)c2O[C@H]1CN(C)CC1CCCCC1 | active
C[C@H]1CCCCO[C@@H](CN(C)S(=O)(=O)c2ccc(F)cc2)[C@@H](C)CN([C@@H](C)CO)C(=O)c2cc(NS(=O)(=O)c3cn(C)cn3)ccc2O1 | inactive
C[C@@H](Nc1nc(=O)cc(F)[nH]1)C(=O)O | inactive
C[C@@H]1CN([C@H](C)CO)C(=O)c2cccc(NC(=O)Nc3ccc(F)cc3)c2O[C@H]1CN(C)C(=O)Nc1cccc2ccccc12 | inactive
C[C@@H]1CCCCO[C@H](CN(C)Cc2ccc(C(=O)O)cc2)[C@H](C)CN([C@@H](C)CO)C(=O)c2cc(NC(=O)Cc3ccccc3)ccc2O1 | inactive
Cc1noc(C)c1S(=O)(=O)Nc1ccc2c(c1)CC(=O)N([C@@H](C)CO)C[C@@H](C)[C@H](CN(C)S(=O)(=O)c1ccccc1)O2 | inactive
Cc1noc(C)c1NC(=O)N(C)C[C@@H]1OCCCC[C@@H](C)Oc2ccc(NS(=O)(=O)c3ccc(Cl)cc3)cc2C(=O)N([C@H](C)CO)C[C@H]1C | inactive
C[C@@H]1CCCCO[C@@H](CN(C)C(=O)C2CCCCC2)[C@@H](C)CN([C@H](C)CO)C(=O)c2cc(NS(=O)(=O)c3ccc(Cl)cc3)ccc2O1 | active
OC[C@H]1O[C@@H](S[C@@H]2O[C@H](CO)[C@H](O)[C@H](n3cc(-c4cccc(F)c4)nn3)[C@H]2O)[C@H](O)[C@@H](n2cc(-c3cccc(F)c3)nn2)[C@H]1O | inactive
